Only a selection was taken, and hits are over-represented in it overall.
Sm TGR inh = inhibitors of Schistosoma mansoni thioredoxin glutathione reductase; Q962Y6; purified TGR, DTNB reduction, TNB absorbance 405 nm; Potency, µM (titrated, usually from 114 µM), for inactives: top-dose activity change, negative = inhibition, usual class: inhibitors; 3% of 360,000 active; AID 485364; note: potency is the fitted concentration of half-maximal effect; % is set by controls: 0 for no effect and ±100 for the full control effect; nearly all actives have a fitted effect of over 60% in size
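TGR 20 nM + NADPH 100 uM (dispensed conc.), cpd preinc 15 min RT; start with NADPH (500 uM addition) then DTNB (15 mM addition). Kinetic TNB absorbance, 405 nm filter. Four-parameter Hill fit across titration.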
FBPA Giardia inh = blocks Giardia fructose-bisphosphate aldolase activity. A8B2U2. purified Giardia FBPA. Potency, µM (titrated, usually from 59.6 µM), without a hit: at the top dose activity, negative = inhibition, actives largely listed as inhibitors. 0.71% of 290,000 active; note: potency is the fitted concentration of half-maximal effect; % is set by controls: 0 for no effect and ±100 for the full control effect; nearly all actives have a fitted effect of over 55% in size
Target sequence (A8B2U2 whole entry, looked up): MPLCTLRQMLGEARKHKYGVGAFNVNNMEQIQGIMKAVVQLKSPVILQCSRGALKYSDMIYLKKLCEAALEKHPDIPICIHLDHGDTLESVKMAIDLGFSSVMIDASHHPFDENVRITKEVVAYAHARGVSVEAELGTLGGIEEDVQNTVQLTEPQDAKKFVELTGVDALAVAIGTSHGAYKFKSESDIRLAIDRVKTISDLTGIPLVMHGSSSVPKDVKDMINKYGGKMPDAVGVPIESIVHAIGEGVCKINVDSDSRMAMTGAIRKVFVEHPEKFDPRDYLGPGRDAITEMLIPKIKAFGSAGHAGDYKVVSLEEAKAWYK
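Giardia FBPA (40 nM reagent) was preincubated 10 min at RT with compound (up to 57.5 uM final), then substrate plus GAPDH/TPI/NAD/arsenate coupling system with diaphorase/resazurin was added; resorufin fluorescence (525/598 nm) was read after 20 min.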
Tb PYK inh = blocks Trypanosoma brucei pyruvate kinase; Q57TT1; TbPYK enzyme, Kinase-Glo Plus ATP luminescence, 45 min; Potency, µM (series often up to 76.8 µM), without a hit: at the top dose activity, negative = inhibition, usual class: inhibitors; 0.12% of 410,000 active; note: potency is the fitted concentration of half-maximal effect; % is set by controls: 0 for no effect and ±100 for the full control effect; nearly all actives have a fitted effect of over 50% in size
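In this concentration-response screen, enzyme-free wells defined baseline while DMSO plates tracked drift. Each reaction combined TbPYK, substrate, compound and 130 uM ADP for 45 min at room temperature. Kinase-Glo Plus luminescence gave the signal.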
LmPK inh = inhibitors of Leishmania mexicana pyruvate kinase | Q27686 | purified LmPK, Kinase-Glo ATP luminescence, 1 h | 0.37% of 290,000 active | Potency, µM (doses to about 57.5 µM), for inactives: top-dose activity change, negative = inhibition, actives largely listed as inhibitors; note: potency is the fitted concentration of half-maximal effect; % is set by controls: 0 for no effect and ±100 for the full control effect
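In 50 mM imidazole pH 7.2 with 7 mM MgCl2, LmPK (0.1 nM) turned over PEP (0.5 mM) and ADP (0.1 mM) for 1 h at room temperature. Luciferase read-out of ATP.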
Shiga inhibitor = Shiga toxin inhibition; Vero cells, Shiga toxin protein synthesis inhibition reporter; inhibition, % at 38.7 µM; 9.2% of 290,000 active; AID 2315; in the data active = inhibition mostly above about 28%, no sharp cut-off; inactive = mostly below about 43%; note: 0% is about no effect
CHX counter = counter-screen hit for Shiga toxin inhibitors, cycloheximide | cell reporter, cycloheximide protein synthesis inhibition counterscreen | AID 2314 | max response, % | 12% of 300,000 active; in the data active = max response mostly above about 13%, no sharp cut-off; inactive = mostly below about 14%; note: read at 38.3 µM for the half of the compounds with a filed dose; 0% is about no effect
* hit, by the source's call. Unless noted, calls come from the whole dose curve; as a rule, active = well fitted curve in the direction sought with a large enough effect; inconclusive = small, poorly fitted or top-dose-only effect, or another doubt; inactive = no such curve, though single readings can be large; an effect the other way counts as inactive or inconclusive.

What do the screens show for `C[C@@H]1CN([C@H](C)CO)C(=O)CCCn2cc(nn2)CO[C@H]1CN(C)C(=O)c1ccc2ccn(C)c2c1`?
Tb PYK inh: -4%

How did COc1ccc(Cn2ccnc2SCC(=O)Nc2ccc(F)cc2F)cc1 do in these assays?
Tb PYK inh: -2%

What do the screens show for `COC(=O)[C@@]1(Cc2ccccc2-c2ccco2)C=C[C@H](C)[C@@H](c2ccccc2)N1C(=O)C(F)(F)F`?
FBPA Giardia inh: 3%

What do the screens show for `COc1ccccc1-c1nc(-c2ccc(C)nc2OC)no1`?
Sm TGR inh: 0%; FBPA Giardia inh: 0%; Tb PYK inh: -3%; LmPK inh: -6%; Shiga inhibitor: 93*; CHX counter: 49*

What do the screens show for `O=C(CCCN1C(=O)CCC1=O)Nc1ccc2c(c1)OCO2`?
Sm TGR inh: 9%; FBPA Giardia inh: 2%; Tb PYK inh: -5%; LmPK inh: 0%; Shiga inhibitor: 53*; CHX counter: 11

What do the screens show for `S=c1[nH]nc(-c2ccc3ccccc3n2)n1-c1ccccc1Cl`?
Sm TGR inh: 0%; FBPA Giardia inh: -19%; Tb PYK inh: -11%; LmPK inh: 28µM*; Shiga inhibitor: 11; CHX counter: 5

How did Cc1ccc(SCC(=O)N2CCc3ccccc32)cc1 do in these assays?
Sm TGR inh: -1%; FBPA Giardia inh: 2%; Tb PYK inh: -5%; LmPK inh: 0%; Shiga inhibitor: 53*; CHX counter: 46*

What do the screens show for `O=C1NC(=O)/C(=C\c2ccc(Br)o2)S1`?
Sm TGR inh: 14µM*; FBPA Giardia inh: -13%; Tb PYK inh: -12%; LmPK inh: 2%; Shiga inhibitor: 20*; CHX counter: 23*

How did CCC1CCCCN1C(=O)c1ccc(OC)c(OC2CCN(C(C)C)CC2)c1 (centres undefined) do in these assays?
Sm TGR inh: -21%; FBPA Giardia inh: 3%; Tb PYK inh: 4%; LmPK inh: -2%; Shiga inhibitor: -7; CHX counter: -2

How did COc1ccc(S(=O)(=O)c2c(O)c3ccc(C(=O)NCc4ccccc4)cc3[nH]c2=O)cc1 do in these assays?
Sm TGR inh: -1%; Tb PYK inh: 3%

What do the screens show for `Cc1ccc2nc(C3CCCCC3)c(Cc3ccccc3)n2c1`?
Tb PYK inh: 3%

How did Cc1ccc2nc(N3CCN(C)CC3)[nH]c2c1 do in these assays?
Sm TGR inh: 0%; FBPA Giardia inh: -13%; Tb PYK inh: -1%; LmPK inh: -4%; Shiga inhibitor: 67*; CHX counter: 48*

What do the screens show for `Cc1ccc(S(=O)(=O)N/N=c2\sc3ccccc3n2C)cc1`?
Sm TGR inh: -6%; FBPA Giardia inh: 6%; Tb PYK inh: -6%; LmPK inh: -2%; Shiga inhibitor: -11; CHX counter: -7

Results for CC1CCC(C(C)C)C(=O)/C1=C/c1ccc(N)cc1 (centres undefined) ?
Sm TGR inh: 1%; FBPA Giardia inh: -10%; Tb PYK inh: -25%; LmPK inh: -3%; Shiga inhibitor: 92*; CHX counter: 35*

What do the screens show for `Cc1ccc(C)c(-n2c3nc(=O)n(C)c(=O)c-3cc3ccccc32)c1`?
Sm TGR inh: -35%; FBPA Giardia inh: 6%; Tb PYK inh: 0%; LmPK inh: 7%; Shiga inhibitor: -9; CHX counter: -2

Results for Cc1c(C(=O)OC2CCCC2C)[nH]c2c1C(=O)CCC2 (centres undefined) ?
Sm TGR inh: -10%; FBPA Giardia inh: -1%; Tb PYK inh: 1%; LmPK inh: 0%; Shiga inhibitor: 64*; CHX counter: 48*

How did Oc1ccc2ccccc2c1CN1CCCC1 do in these assays?
Sm TGR inh: 2.5µM*; FBPA Giardia inh: -8%; Tb PYK inh: 0%; LmPK inh: 6%; Shiga inhibitor: -2; CHX counter: -3

What do the screens show for `C/C(=N\NC(=O)c1ccco1)c1ccc(NC(=O)c2ccccc2)cc1`?
Sm TGR inh: 4%; FBPA Giardia inh: -12%; Tb PYK inh: -3%; LmPK inh: -12%; Shiga inhibitor: 72*; CHX counter: 35*

What do the screens show for `COc1cccc(/C=N/NC(=O)CCn2nnc3ccccc32)c1`?
Sm TGR inh: -14%; FBPA Giardia inh: -3%; Tb PYK inh: -6%; LmPK inh: -11%; Shiga inhibitor: 8; CHX counter: 13

What do the screens show for `C/C(=N/NC(=O)c1ccc(C)s1)c1cccc(NC(=O)COc2ccc(Cl)cc2Cl)c1`?
Sm TGR inh: -20%; FBPA Giardia inh: 5%; Tb PYK inh: 4%; LmPK inh: -3%; Shiga inhibitor: 6; CHX counter: 1

How did COc1cccc(/C=N/NC(=O)CNC(=O)/C=C\c2ccccc2)c1O do in these assays?
Sm TGR inh: -16%; Tb PYK inh: 0%; LmPK inh: 6%; Shiga inhibitor: 41*; CHX counter: 28*

Results for O=C(NC(=S)Nc1ccc(-c2ccccc2)cc1)c1ccccc1 ?
Tb PYK inh: 0%

Results for Clc1ccc(Nc2ncnc3c2cnn3-c2ccccc2)cc1 ?
Sm TGR inh: 3%; FBPA Giardia inh: inconclusive; Tb PYK inh: 1%; LmPK inh: 2%; Shiga inhibitor: 58*; CHX counter: 42*

Results for N[C@H](CSSC[C@@H](N)C(=O)O)C(=O)O ?
FBPA Giardia inh: 3%; Shiga inhibitor: -3; CHX counter: -3

How did COc1ccccc1C(=O)N(Cc1ccco1)Cc1ccccc1F do in these assays?
Sm TGR inh: -1%; Tb PYK inh: 1%

What do the screens show for `O=C(C[n+]1cc(Br)cc(Br)c1)c1ccccc1`?
Sm TGR inh: 11µM*; FBPA Giardia inh: -3%; Tb PYK inh: -5%; LmPK inh: 5%; Shiga inhibitor: -8; CHX counter: 9

Results for O=C(CNc1ccccc1OC(F)F)N1CCc2ccccc21 ?
Sm TGR inh: 0%; FBPA Giardia inh: 1%; Tb PYK inh: -3%; LmPK inh: -6%; Shiga inhibitor: 45*; CHX counter: 32*

How did O=C(NC1C(=O)NNC1c1ccccc1)c1ccccc1 (centres undefined) do in these assays?
Sm TGR inh: inconclusive; FBPA Giardia inh: -8%; Tb PYK inh: -22%; LmPK inh: 0%; Shiga inhibitor: 116*; CHX counter: 21*

What do the screens show for `O=C(O)Cc1coc2cc3c(cc12)CCC3`?
Sm TGR inh: -8%; FBPA Giardia inh: 7%; Tb PYK inh: -2%; LmPK inh: 2%; Shiga inhibitor: -7; CHX counter: -1

What do the screens show for `O=C(Nc1cccc(C(=O)N2CCN(c3ccc(Cl)cc3)CC2)c1)c1nsc2ccccc12`?
Sm TGR inh: 1%; Tb PYK inh: 3%

What do the screens show for `Cc1coc2c1C(=O)C(=O)c1c-2ccc2c(C)cccc12`?
Sm TGR inh: 8.9µM*; FBPA Giardia inh: 1.3µM*; Tb PYK inh: -18%; LmPK inh: -2%; Shiga inhibitor: 35*; CHX counter: 18*

What do the screens show for `CCC(=O)Nc1nc2ccc3nc(C)sc3c2s1`?
Sm TGR inh: 4%; FBPA Giardia inh: 1%; Tb PYK inh: -6%; LmPK inh: 0%; Shiga inhibitor: 62*; CHX counter: 55*

Results for O=C(NC(=S)N(Cc1ccccc1)Cc1ccccc1)C1CCCCC1 ?
Sm TGR inh: -7%; FBPA Giardia inh: 4%; Tb PYK inh: 0%; LmPK inh: -3%; Shiga inhibitor: -12; CHX counter: 8

How did O=C1C(=O)N(CCc2c[nH]c3ccccc23)C(c2cccnc2)/C1=C(/O)c1ccccc1 (centres undefined) do in these assays?
Sm TGR inh: -23%; FBPA Giardia inh: 15%; LmPK inh: 4%; Shiga inhibitor: 29; CHX counter: 4

How did Cc1ccc(C(=O)/C=C2/NC(=O)CS2)cc1 do in these assays?
Sm TGR inh: -10%; FBPA Giardia inh: -1%; Tb PYK inh: -2%; LmPK inh: -10%; Shiga inhibitor: 45*; CHX counter: 25*
